ChEMBL document CHEMBL4888484, “Replenishing the malaria drug discovery pipeline: Screening and hit evaluation of the MMV Hit Generation Library 1 (HGL1) against asexual blood stage Plasmodium falciparum ,using a nano luciferase reporter read-out” (2022)
Out of some 150,000 compounds screened, about 540 (0.36%) showed an effect of 50% or more. The full list was thinned out, with strong results kept by preference.

Tested on: Plasmodium falciparum
Test: Primary screen in NF54 nanoGlo assay, in single point, at 2uM, 72h; a lower Z score goes with more inhibition
Type: functional, Erythrocyte
Details: timepoint 72 hour

Row | Structure (SMILES) | % Inhibition [%] | Z score
1 | COc1ccccc1-n1c(=O)n(C2CCCC2)c(=O)c2c1ncn2Cc1ccccc1Cl | 37 | -4.79
2 | CCn1cnc2c(N3CCCOC3)ncnc21 | -5 | 0.67
3 | Cc1cccc(NC(=O)[C@H]2CCN(c3cn[nH]c(=O)c3)C2)c1 | 52 | -0.4
4 | Cn1c(-c2ccc(Br)cc2)cn2cc(-c3ccc(Cl)cc3)nc12 | 44 | 0.7
5 | O=C(CCCc1ccccc1)Nc1cc(C2CC2)nn1-c1nc(-c2ccccc2)cc(=O)[nH]1 | 54 | -8.76
6 | CC(C)Oc1ccccc1[C@H]1Nc2ccccc2C(c2ccccc2)(c2ccccc2)O1 | -1 | 0.21
7 | CC(C)c1nnc2c3ccccc3nc(N3CCN(C(=O)c4ccc(Cl)cc4)[C@@H](C)C3)n12 | -1 | 0.12
8 | c1ccn2cc(Cc3nc(C4CC4)cs3)nc2c1 | 5 | -0.54
9 | COc1ccc(-c2nn3c(N4CCN(CC=Cc5ccccc5)CC4)cc(C)nc3c2C)cc1OC | 72 | -3.65
10 | COc1ccc2c(O)c(C(=O)NCCN(C)C)cnc2c1 | -7 | 0.96
11 | Cn1cc([C@@H]2CCCN2Cc2nccn2Cc2ccccc2)cn1 | -5 | 0.74
12 | COc1cccc([C@H]2CC(O)=Nc3c2ncn3-c2cccnc2)c1OC(C)C | 28 | -3.13
13 | COc1ccc(CC(=O)N2CC3(C[C@H](N4CCN(C)CC4)CO3)C2)cc1 | -7 | 1.04
14 | Oc1ccccc1-c1cnc(C(F)(F)F)s1 | 93 | -17.09
15 | Cc1ccccc1CNC1C(=O)NCCC1C (centres undefined) | 74 | 1.17
16 | CC(CNC(=O)N(C)CCc1cccs1)N1CCOCC1C (centres undefined) | 5 | -0.94
17 | CCOC(=O)c1ccc(NC(=O)CC2CCC2)cn1 | 3 | -0.29
18 | Cc1cc(C)cc(N(CCC#N)C(=O)CN2CCC[C@H]2c2ccc3c(c2)OCCCO3)c1 | -2 | 0.18
19 | CCS(=O)(=O)N1CCC(N2C(=O)[C@@H]3CC[C@@H](c4ccccc4)N3C2=O)CC1 | 42 | 0.94
20 | COc1cc2c(N3CCC([C@H](O)C(=O)NC4CC4)CC3)ccnc2cc1F | -6 | 0.61
21 | CCCCN(C1CCCCCC1)S(=O)(=O)N1CCC[C@@H]1COC | 3 | -0.54

Row | Structure (SMILES) | % Inhibition [%] | Z score
22 | Cc1ccc(CC(=O)Nc2cc(C(F)(F)F)n(C)n2)cn1 | -6 | 0.61
23 | Cc1cc(OC[C@@H](O)CNC(C)C)cc(C)c1Cl | -7 | 1.4
24 | Cc1nc(CNC(=O)c2nc3ccccc3[nH]c2=O)cs1 | 5 | -0.75
25 | Cc1ccncc1C(=O)N1CCC(CCn2c(C)cnc2C2CC2)CC1 | -3 | 0.37
26 | C[C@@H]1CN(CCCCO)CCN1C(=O)OC(C)(C)C | -1 | 0.08
27 | CCC1CN(C(=O)NCc2cc(OC)no2)CC(C)O1 (centres undefined) | -11 | 2.2
28 | Cc1cc(C)n(Cc2c(C(=O)NCc3ccc(N(C)C)cc3)noc2C)n1 | -13 | 1.35
29 | CC(C)c1cc(=O)[nH]c(-n2nc(C3CC3)cc2NC(=O)c2ccccc2C(F)(F)F)n1 | 18 | -3.33
30 | Cc1nc(O)cc(CN2CCCCC2)n1 | -11 | 1.95
31 | CC(=O)Nc1ccc(-c2cc(-c3ccccc3)nc(-c3ccccc3)n2)cc1 | -14 | 2.76
32 | CC(O)CC(C)(C)CNC1CCCc2occc21 (centres undefined) | 36 | 0.84
33 | COc1c(C)cnc(Cn2cnc(N)n2)c1C | 8 | -0.99
34 | COc1ccc(NC(=O)C2(N(Cc3nc(-c4ccccc4)cs3)C(=O)Cn3nnc4ccccc43)CCCCC2)cc1 | 55 | -6.2
35 | Cc1cc(NC(=O)Cc2ccc(-c3ccccc3)cc2)n(-c2nc3c(c(=O)[nH]2)CCC3)n1 | -4 | 0.86
36 | Cc1n[nH]c(=O)c2c1cnn2-c1ccccc1 | 21 | -2.61
37 | COc1ccc(CN2CCc3cc(OC)c(OC)cc3[C@@H]2CNC(=O)Cc2ccccc2)cc1 | -3 | 0.38
38 | CC(C)(N)c1ccc(Cl)c(Cl)c1 | -9 | 1.19
39 | Cn1cccc1CN(C(=O)c1cc2ccccc2[nH]1)C1CC1 | -5 | 1
40 | C[C@@H](C1CC1)N(C1CC1)S(=O)(=O)c1cccc2c1N=S=N2 | 38 | -0.53
41 | Nc1nc(-c2ccccc2)c2cc3c(nn12)C[C@H](c1ccc(F)cc1)CC3=O | 57 | 0.5
42 | CC(=O)NC1CCN(Cc2cc(C)nc3ccccc23)CC1 | -6 | 0.83
